The source of these data is PubChem BioAssay (EPA / NIEHS).

Test [1] can be described thus: APR_HepG2_CellCycleArrest_1hr: Apredica 1-hour HepG2 Assay for Cell Cycle Arrest (AID 2282666). The following applies: high-content imaging, actives raise or lower the signal. A digest of the protocol:
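HepG2 cells exposed for 1 h to 0.39–200 uM compound (0.5% DMSO). Fixed, Hoechst-stained nuclei imaged by ArrayScan; DNA content quantified by Cell Cycle analysis; bidirectional fit against DMSO.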

Test [2] can be described thus: ACEA_ER_80hr: ACEA Biosciences xCELLigence Real-Time Cell Analysis on Estrogen Receptor Agonism for Proliferation (AID 2282667; active = hit-call score of the fitted dose curve at least 0.9, where 1 is the maximum). The following applies: T47D proliferation, impedance (xCELLigence), 80 h. The method, boiled down:
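Real-time impedance growth kinetics of human T-47D breast cells read 80 h after dosing, gain-of-signal fitted relative to DMSO. Compounds: 1:4 serial series, top final concentration 100 uM, n = 2.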

A short description of test [3]: APR_HepG2_MicrotubuleCSK_1hr: Apredica 1-hour HepG2 Assay for Microtubule CSK Stabilty (AID 2282669). The following applies: HepG2 microtubule cytoskeleton imaging, actives raise or lower the signal. The method, boiled down: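 HepG2 cells exposed 1 h to 0.39–200 uM compound (0.5% DMSO, duplicates), then formaldehyde-fixed, permeabilized and immunostained for alpha-tubulin with Hoechst nuclei. Imaged by ArrayScan high-content analysis; bidirectional fit versus DMSO.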

A short description of test [4]: APR_HepG2_p53Act_1hr: Apredica 1-hour HepG2 Assay for p53 Activation (AID 2282671). The following applies: high-content imaging, actives raise or lower the signal. The method, boiled down: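 HepG2 cells treated 1 h with compound at 0.39–200 uM (10 concentrations, duplicate) in 0.5% DMSO. Formaldehyde-fixed, permeabilised cells immunostained for p53 with Hoechst 33342; high-content imaging, bidirectional fit versus DMSO.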

Test [5] in a line: APR_HepG2_MitoticArrest_1hr: Apredica 1-hour HepG2 Assay for Mitotic Arrest (AID 2282672). The following applies: high-content imaging, actives raise or lower the signal. A digest of the protocol: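 HepG2 cells exposed 1 hr to compounds at 0.39–200 uM (0.5% v/v DMSO final), then fixed in 3.7% formaldehyde and immunostained for phospho-histone H3 with Hoechst 33342. Mitotic arrest scored by automated fluorescence imaging, fitted bidirectionally versus DMSO.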

A short description of test [6]: APR_HepG2_P-H2AX_1hr: Apredica 1-hour HepG2 Assay for H2AX Phosphorylation (AID 2282673). The following applies: high-content imaging, actives raise or lower the signal. The method, boiled down:
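HepG2 dosed 1 hr at 0.39-200 uM (0.5% DMSO final), duplicate. Fixed in 3.7% formaldehyde, Triton permeabilized, immunostained for phospho-histone H2A.x (1:200) with Hoechst 33342; ArrayScan 20x imaging, bidirectional fit vs DMSO.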

Test [7] is described as follows: APR_HepG2_MitoMembPot_1hr: Apredica 1-hour HepG2 Assay for Mitochondrial Membrane Potential (AID 2282675). As to conditions: imaging, actives raise or lower the signal. A digest of the protocol:
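HepG2 cells dosed 1 hour with 0.39–200 uM compound in duplicate, 0.5% DMSO final. MitoTracker Red CMXRos (250 nM, 30 min) loaded before formaldehyde fixation; fluorescence quantified by high-content imaging, bidirectional fitting versus DMSO.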

Test [8] can be described thus: APR_HepG2_CellCycleArrest_24hr: Apredica 24-hour HepG2 Assay for Cell Cycle Arrest (AID 2282905).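 Also: cell cycle arrest scored as ratio of 2N to 4N nuclear DNA content.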 As to conditions: imaging, actives raise or lower the signal. The method, boiled down: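 Cell cycle arrest is scored from nuclear DNA content measured by high-content imaging of Hoechst 33342-stained HepG2 cells following 24-hour treatment at ten concentrations up to 200 uM, with DMSO as baseline.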

Test [9] in a line: APR_HepG2_StressKinase_1hr: Apredica 1-hour HepG2 Assay for Stress Kinase (AID 2282906). The following applies: HepG2 stress kinase (phospho-c-Jun) imaging, actives raise or lower the signal. The method, boiled down: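 HepG2 cells dosed 0.39-200 uM (0.5% DMSO) for 1 h, then formaldehyde-fixed. Stress kinase read by phospho-c-Jun immunofluorescence using high-content imaging; bidirectional fit vs DMSO.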

A short description of test [10]: APR_HepG2_NuclearSize_24hr: Apredica 24-hour HepG2 Assay for Nuclear Size (AID 2282907). The following applies: high-content imaging, actives raise or lower the signal. The method, boiled down: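 Compounds in DMSO (final 0.5%) were added to human HepG2 hepatoma cells at ten concentrations up to 200 uM for 24 hr. Fixed nuclei were stained with Hoechst 33342, and nuclear diameter was quantified from automated images.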

A short description of test [11]: APR_HepG2_CellLoss_24hr: Apredica 24-hour HepG2 Assay for Cell Loss (AID 2282908). As to conditions: high-content imaging. The method, boiled down:
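Cell number is quantified by fluorescence imaging of Hoechst 33342-stained nuclei following dosing at 0.39–200 uM in 0.5% DMSO. Curves are fitted in both directions from the DMSO baseline.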

Test [12] can be described thus: APR_HepG2_MicrotubuleCSK_24hr: Apredica 24-hour HepG2 Assay for Microtubule CSK Stabilty (AID 2282909). As to conditions: HepG2 microtubule cytoskeleton imaging, actives raise or lower the signal. A digest of the protocol: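 Steps: dose HepG2 for 24 h (0.39–200 uM, 0.5% DMSO); fix 30 min in 3.7% formaldehyde at room temperature; permeabilize; stain alpha-tubulin 60 min; image microtubule cytoskeleton at 20x. Signal change fitted in both directions relative to DMSO.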

Test [13] in a line: APR_HepG2_MitoticArrest_24hr: Apredica 24-hour HepG2 Assay for Mitotic Arrest (AID 2282910). As to conditions: high-content imaging, actives raise or lower the signal. The method, boiled down:
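Compounds are dosed onto HepG2 cells across ten concentrations up to 200 uM for 24 hr. Cells are then fixed in 3.7% formaldehyde, permeabilised, and labelled for phospho-histone H3 and nuclei; images are scored by cell cycle analysis and fitted bidirectionally relative to DMSO.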

A short description of test [14]: APR_HepG2_MitoMembPot_24hr: Apredica 24-hour HepG2 Assay for Mitochondrial Membrane Potential (AID 2282911). The following applies: imaging, actives raise or lower the signal. A digest of the protocol:
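Mitochondrial membrane potential imaged via MitoTracker Red CMXRos (250 nM, 30 min pre-fixation) in fixed HepG2 cells with Hoechst nuclear identification. Ten concentrations 0.39–200 uM, 24 h treatment, 0.5% DMSO; CCCP as positive control.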

Test [15] in a line: APR_HepG2_p53Act_24hr: Apredica 24-hour HepG2 Assay for p53 Activation (AID 2282913).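 Also: p53 protein immunofluorescence averaged per cell in HepG2 with Hoechst nuclei.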 The following applies: high-content imaging, actives raise or lower the signal. The method, boiled down:
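Fluorescence imaging of formaldehyde-fixed HepG2 cells labelled for p53 and with Hoechst, 24 h after dosing (0.39–200 uM, duplicate wells, 0.5% v/v DMSO). Signal fitted in both directions relative to DMSO.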

A short description of test [16]: APR_HepG2_CellCycleArrest_72hr: Apredica 72-hour HepG2 Assay for Cell Cycle Arrest (AID 2282914). The following applies: high-content imaging, actives raise or lower the signal. The method, boiled down: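 Read-out: nuclear DNA content from Hoechst 33342 high-content imaging (20x, six fields/well) after 3.7% formaldehyde fixation, fitted bidirectionally against DMSO. Treatment was 72 h in HepG2, ten concentrations 0.39–200 uM, duplicate, 0.5% DMSO.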

Test [17] in a line: APR_HepG2_NuclearSize_1hr: Apredica 1-hour HepG2 Assay for Nuclear Size (AID 2282670). As to conditions: high-content imaging, actives raise or lower the signal. The method, boiled down:
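HepG2 cells dosed 1 hr with 0.39–200 uM compound (0.5% DMSO), formaldehyde-fixed, Hoechst 33342-stained and imaged at 20x; nuclear diameter from nuclear stain, fitted bidirectionally against DMSO.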

Test [18] is described as follows: APR_HepG2_MitoMass_24hr: Apredica 24-hour HepG2 Assay for Mitochondrial Mass (AID 2282912). The following applies: high-content imaging, actives raise or lower the signal. A digest of the protocol:
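The liver line HepG2 was dosed in duplicate across a 0.39–200 uM series, with final DMSO held at 0.5% v/v, and harvested at 24 hr. High-content imaging measured mitochondrial dye staining.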

Test [19] in a line: APR_HepG2_MitoMass_1hr: Apredica 1-hour HepG2 Assay for Mitochondrial Mass (AID 2282674). The following applies: high-content imaging, actives raise or lower the signal. The method, boiled down:
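HepG2 cells dosed 1 hr with 0.39-200 uM compound (0.5% DMSO), duplicate wells. Mitochondria stained with 250 nM MitoTracker Red CMXRos for 30 min before formaldehyde fixation, imaged at 20x by ArrayScan; bidirectional fit versus DMSO.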

Inconclusive results are not listed. Calls of active or inactive are those of the source. The calls were made as follows, unless noted: active = hit-call score of the fitted dose curve at least 0.9, where 1 is the maximum; inactive = score below 0.9.

Turning to `COc1cc(Cl)c(OC)cc1Cl`, the compound was classed as inactive in test [1], in test [2], in test [3], in test [4], in [5] and in test [6]. Moreover, the outcome in test [7], in test [8], in [9], in [10], in test [11] and in [12] was inactive. The call in [13], in test [14] and in test [15] was inactive.
For the compound `CSC(=O)c1c(C(F)F)nc(C(F)(F)F)c(C(=O)SC)c1CC(C)C`, the result in test [1], in [2], in test [3], in test [4], in test [5] and in test [6] was inactive. Also, the compound was called inactive in test [7], in test [8], in [10], in test [11], in [12] and in test [13]. Besides, the result in test [14], in test [15] and in test [16] was inactive.
For `COc1ccc(-c2ccccc2)cc1NNC(=O)OC(C)C`, the compound was called inactive in test [1], in test [2], in [3], in test [17], in test [4] and in test [5]. In addition, the call in [6], in test [7], in [8], in [9], in [10] and in test [11] was inactive. Also, the compound was called inactive in [12], in test [13], in test [14] and in [15].
On to `COCc1cnc(C2=NC(C)(C(C)C)C(=O)N2)c(C(=O)O)c1` (stereo not drawn), for which the compound was called inactive in test [1], in test [2], in test [3], in test [17], in test [5] and in test [6]. Also, the call in test [8], in [10], in test [11], in [12], in test [13] and in [14] was inactive. In addition, the compound was called inactive in test [16].
For `CC1(C)C(C=C(Cl)Cl)C1C(=O)OC(C#N)c1cccc(Oc2ccccc2)c1` (stereo not drawn), the call in test [1], in test [2], in test [3], in test [17], in test [4] and in test [5] was inactive. Further, the outcome in [6], in test [7], in test [10], in test [11], in [12] and in [13] was inactive. Besides, the call in test [14], in [18] and in test [15] was inactive. Moreover, the concentration at half-maximal activity (AC50) (commonly the concentration at which the activity in the assay is half-maximal) in [8] is 35.1 µM (active).
For the compound `Clc1cccc(C(Cl)(Cl)Cl)n1`, the outcome in [1], in test [2], in [3], in [17], in [4] and in test [5] was inactive. In addition, the compound was called inactive in test [6], in test [8], in test [9], in test [10], in test [11] and in test [12]. Moreover, the compound was classed as inactive in test [13], in [14], in test [18], in test [15] and in test [16].
As to `CCNC(=O)NC(=O)C(C#N)=NOC`, in test [1], the AC50 is 0.0391 µM (active). The result in [2], in test [3], in test [5], in test [6], in [19] and in test [7] was inactive. Also, the compound was called inactive in [8], in [9], in [10], in test [11], in [12] and in test [13]. Further, the compound was classed as inactive in [14], in [18] and in test [16].
Regarding `O=C(Nc1ccccc1-c1ccc(Cl)cc1)c1cccnc1Cl`, the compound was called inactive in test [1], in [2], in [3], in test [17], in [4] and in test [5]. The result in [6], in [19], in [8], in [10], in test [11] and in [12] was inactive. Besides, the compound was classed as inactive in test [13] and in [15]. In addition, the AC50 in [14] is 66.8 µM (active).
